Our source for the outcome and AC50 values is PubChem BioAssay (EPA / NIEHS).

Calls of active or inactive are those of the source. Rule for the calls: active = hit-call score of the fitted dose curve at least 0.9, where 1 is the maximum; inactive = score below 0.9.

Usually AC50 stands for the concentration giving half of the maximal activity seen.

Details in all cases: mRNA level, 48 h; actives raise or lower the signal
Read-out in experiment [1]: Insulin-like growth factor-binding protein 1 (IGFBP1), IGFBP1 (gene 3484)
The experiment is described as follows: LTEA_HepaRG_IGFBP1: Life Technologies and Expression Analysis (LTEA) Assay for Insulin-like growth factor-binding protein 1 (IGFBP1) using HepaRG (AID 2283508). The method, boiled down:
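Differentiated human HepaRG cells in serum-free induction medium were exposed in duplicate for 48 h to eight concentrations, top 100 uM with half-log dilutions, in 0.5% DMSO. Transcript levels came from qRT-PCR normalised to ACTB, GAPDH and POLR2A, fitted bidirectionally against DMSO.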

Read-out in experiment [2]: Interleukin 6 (IL6), IL6 (gene 3569)
Briefly: LTEA_HepaRG_IL6: Life Technologies and Expression Analysis (LTEA) Assay for Interleukin 6 (IL6) using HepaRG (AID 2283509). The method, boiled down:
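HepaRG cells exposed in duplicate for 48 h to eight half-log concentrations, top 100 uM, in 0.5% DMSO serum-free induction medium. mRNA measured by qRT-PCR, normalized to ACTB, GAPDH and POLR2A. Bidirectional fit versus DMSO.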

Read-out in experiment [3]: Interleukin 6 Receptor (IL6R), IL6R (gene 3570)
The experiment is described as follows: LTEA_HepaRG_IL6R: Life Technologies and Expression Analysis (LTEA) Assay for Interleukin 6 Receptor (IL6R) using HepaRG (AID 2283510). The method, boiled down:
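Concentration-response in human liver HepaRG cells: eight concentrations from 100 uM downward by half-logs, 48 h exposure, 0.5% DMSO vehicle. IL6R mRNA change measured by qRT-PCR and fitted in both directions relative to vehicle.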

Read-out in experiment [4]: Potassium channel subfamily K member 1 (KCNK1), KCNK1 (gene 3775)
Briefly: LTEA_HepaRG_KCNK1: Life Technologies and Expression Analysis (LTEA) Assay for Potassium channel subfamily K member 1 (KCNK1) using HepaRG (AID 2283511). The method, boiled down: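 Differentiated HepaRG cells, 48 h exposure in serum-free induction medium with 0.5% DMSO; 8 concentrations, half-log from 100 uM, duplicate. KCNK1 mRNA by qRT-PCR, normalized to ACTB, GAPDH, POLR2A; bidirectional fit vs DMSO.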

Read-out in experiment [5]: Keratin 19 (KRT19), KRT19 (gene 3880)
The experiment is described as follows: LTEA_HepaRG_KRT19: Life Technologies and Expression Analysis (LTEA) Assay for Keratin 19 (KRT19) using HepaRG (AID 2283512). The essentials: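 Differentiated human HepaRG cells, plated 48 h, were exposed in duplicate for 48 h in serum-free induction medium to eight half-log concentrations up to 100 uM in 0.5% DMSO. KRT19 mRNA was quantified by qRT-PCR, normalized to ACTB, GAPDH and POLR2A, and fitted bidirectionally versus DMSO.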

Read-out in experiment [6]: JUN Transcription Factor, JUN (gene 3725)
The experiment is described as follows: LTEA_HepaRG_JUN: Life Technologies and Expression Analysis (LTEA) Assay for JUN Transcription Factor using HepaRG (AID 2283513). The method, boiled down:
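Human HepaRG liver cells receive test chemicals in 0.5% DMSO for 48 h across an eight-point range topping at 100 uM. Expression changes in JUN are scored in both directions against the DMSO vehicle.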

Read-out in experiment [7]: Lipase C (LIPC), LIPC (gene 3990)
The experiment is described as follows: LTEA_HepaRG_LIPC: Life Technologies and Expression Analysis (LTEA) Assay for Lipase C (LIPC) using HepaRG (AID 2283514). The method, boiled down:
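HepaRG cells, 48 h after plating, treated in duplicate for 48 h in serum-free induction medium over 8 half-log concentrations from 100 uM, 0.5% DMSO. LIPC mRNA by TaqMan qRT-PCR normalized to ACTB/GAPDH/POLR2A; bidirectional fit versus DMSO.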

Read-out in experiment [8]: Lipoprotein lipase (LPL), LPL (gene 4023)
The experiment is described as follows: LTEA_HepaRG_LPL: Life Technologies and Expression Analysis (LTEA) Assay for Lipoprotein lipase (LPL) using HepaRG (AID 2283515). The method, boiled down: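 Differentiated HepaRG cells, plated 48 h, then exposed 48 h in serum-free induction medium to 8 concentrations (top 100 uM, half-log steps) in 0.5% DMSO, duplicate. LPL mRNA measured by qRT-PCR, normalized to ACTB, GAPDH and POLR2A.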

Read-out in experiment [9]: MicroRNA 122 (MIR122), gene 406906
Briefly: LTEA_HepaRG_MIR122: Life Technologies and Expression Analysis (LTEA) Assay for MicroRNA 122 (MIR122) using HepaRG (AID 2283516). Note: the transcript read is the microRNA miR-122. The essentials:
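HepaRG, 48 h exposure, 8-pt half-log from 100 uM, 0.5% DMSO; TaqMan qRT-PCR; bidirectional fit vs DMSO.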

Read-out in experiment [10]: matrix metalloproteinase-10 (MMP10), MMP10 (gene 4319)
Briefly: LTEA_HepaRG_MMP10: Life Technologies and Expression Analysis (LTEA) Assay for matrix metalloproteinase-10 (MMP10) using HepaRG (AID 2283517). The essentials: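 Differentiated HepaRG cells in serum-free induction medium exposed 48 h in duplicate to 8-point half-log series up to 100 uM in 0.5% DMSO. mRNA quantified by qRT-PCR, normalised to ACTB, GAPDH, POLR2A; bidirectional fit versus DMSO.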

Read-out in the next experiment: MYC, MYC (gene 4609)
The experiment is described as follows: LTEA_HepaRG_MYC: Life Technologies and Expression Analysis (LTEA) Assay for MYC using HepaRG (AID 2283518). The essentials: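 Differentiated human HepaRG cells, plated 48 h then switched to serum-free induction medium, were exposed in duplicate for 48 h to 8-point half-log series up to 100 uM in 0.5% DMSO. MYC mRNA measured by qRT-PCR, normalized to ACTB/GAPDH/POLR2A.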

Read-out in experiment [11]: matrix metalloproteinase-3 (MMP3), MMP3 (gene 4314)
Briefly: LTEA_HepaRG_MMP3: Life Technologies and Expression Analysis (LTEA) Assay for matrix metalloproteinase-3 (MMP3) using HepaRG (AID 2283519). The method, boiled down: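 HepaRG cells (~100,000/well) in serum-free induction medium were dosed in duplicate for 48 h with an 8-point half-log series from 100 uM, 0.5% DMSO. MMP3 mRNA was quantified by Fluidigm TaqMan qRT-PCR, normalized to three housekeeping genes.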

Read-out in experiment [12]: Paternally Expressed 10 (PEG10), PEG10 (gene 23089)
The experiment is described as follows: LTEA_HepaRG_PEG10: Life Technologies and Expression Analysis (LTEA) Assay for Paternally Expressed 10 (PEG10) using HepaRG (AID 2283520). The method, boiled down:
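Chemicals tested on HepaRG cells for 48 h, highest concentration 100 uM. PEG10 expression assessed by qRT-PCR relative to DMSO control.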

Read-out in experiment [13]: Nuclear factor NF-kappa-B p105 subunit (Homo sapiens) (UniProt P19838)
The experiment is described as follows: LTEA_HepaRG_NFKB1: Life Technologies and Expression Analysis (LTEA) Assay for Nuclear Factor Kappa B Subunit 1 (NFKB1) using HepaRG (AID 2283521).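 Note: TaqMan qRT-PCR transcript normalised to ACTB GAPDH and POLR2A housekeeping genes.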 The essentials:
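Differentiated human HepaRG cells were exposed for 48 h in serum-free induction medium to eight concentrations (top 100 uM, half-log steps, 0.5% DMSO), in duplicate. NFKB1 mRNA was measured by TaqMan qRT-PCR, normalized to ACTB/GAPDH/POLR2A, and fitted bidirectionally against DMSO.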

Read-out in experiment [14]: Protein phosphatase 2A (PPP2R4), PTPA (gene 5524)
The experiment is described as follows: LTEA_HepaRG_PPP2R4: Life Technologies and Expression Analysis (LTEA) Assay for Protein phosphatase 2A (PPP2R4) using HepaRG (AID 2283522). The essentials:
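Gene-expression endpoint in HepaRG hepatic cells: 48 h treatment across eight half-log concentrations up to 100 uM in 0.5% DMSO. PPP2R4 mRNA by qRT-PCR, normalized to three endogenous control genes.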

Read-out in experiment [15]: Phosphatase and tensin (PTEN), PTEN (gene 5728)
Briefly: LTEA_HepaRG_PTEN: Life Technologies and Expression Analysis (LTEA) Assay for Phosphatase and tensin (PTEN) using HepaRG (AID 2283523). The essentials: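 HepaRG cells, 48 h after plating, exposed in duplicate for 48 h in serum-free induction medium to 8 half-log concentrations up to 100 uM (0.5% DMSO). PTEN mRNA by qRT-PCR, normalized to ACTB, GAPDH, POLR2A; bidirectional fit versus DMSO.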

Read-out in experiment [16]: solute carrier (SLC22A1), SLC22A1 (gene 6580)
Briefly: LTEA_HepaRG_SLC22A1: Life Technologies and Expression Analysis (LTEA) Assay for solute carrier (SLC22A1) using HepaRG (AID 2283524). The essentials: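 Differentiated human HepaRG cells in serum-free induction medium, exposed 48 h in duplicate to 8-point half-log series from 100 µM top in 0.5% DMSO. SLC22A1 mRNA by TaqMan qRT-PCR normalized to ACTB, GAPDH, POLR2A; bidirectional fit versus DMSO.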

Read-out in experiment [17]: Pyruvate Dehydrogenase Kinase 4 (PDK4), PDK4 (gene 5166)
Briefly: LTEA_HepaRG_PDK4: Life Technologies and Expression Analysis (LTEA) Assay for Pyruvate Dehydrogenase Kinase 4 (PDK4) using HepaRG (AID 2283525). The essentials:
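HepaRG cells plated 48 h, then switched to serum-free induction medium and exposed in duplicate for 48 h to 8 half-log concentrations from 100 uM in 0.5% DMSO. PDK4 mRNA measured by qRT-PCR, normalized to ACTB, GAPDH and POLR2A; bidirectional fit versus DMSO.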

Read-out in experiment [18]: NAD(P)H dehydrogenase [quinone] 1 (NQO1), NQO1 (gene 1728)
The experiment is described as follows: LTEA_HepaRG_NQO1: Life Technologies and Expression Analysis (LTEA) Assay for NAD(P)H dehydrogenase [quinone] 1 (NQO1) using HepaRG (AID 2283526). The method, boiled down: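 Human HepaRG hepatic cells received chemicals for 48 h in serum-free induction medium with 0.5% DMSO, up to 100 uM. Expression was assessed by TaqMan qRT-PCR against housekeeping controls and fitted bidirectionally against DMSO.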

Read-out in experiment [19]: Nuclear factor erythroid 2-related factor 2 (Homo sapiens) (UniProt Q16236)
Briefly: LTEA_HepaRG_NFE2L2: Life Technologies and Expression Analysis (LTEA) Assay for Nuclear factor erythroid 2-related factor 2 (NFE2L2) Transcription Factor using HepaRG (AID 2283527).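 Note: TaqMan qRT-PCR transcript level normalised to ACTB GAPDH and POLR2A housekeeping genes.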 The essentials:
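Differentiated human HepaRG cells, serum-free induction medium, exposed 48 h in duplicate to eight half-log concentrations up to 100 uM in 0.5% DMSO. NFE2L2 mRNA by Fluidigm TaqMan qRT-PCR, normalised to ACTB, GAPDH, POLR2A; bidirectional change versus DMSO.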

Chain of Nuclear factor erythroid 2-related factor 2 (Homo sapiens) (Q16236 whole entry, looked up): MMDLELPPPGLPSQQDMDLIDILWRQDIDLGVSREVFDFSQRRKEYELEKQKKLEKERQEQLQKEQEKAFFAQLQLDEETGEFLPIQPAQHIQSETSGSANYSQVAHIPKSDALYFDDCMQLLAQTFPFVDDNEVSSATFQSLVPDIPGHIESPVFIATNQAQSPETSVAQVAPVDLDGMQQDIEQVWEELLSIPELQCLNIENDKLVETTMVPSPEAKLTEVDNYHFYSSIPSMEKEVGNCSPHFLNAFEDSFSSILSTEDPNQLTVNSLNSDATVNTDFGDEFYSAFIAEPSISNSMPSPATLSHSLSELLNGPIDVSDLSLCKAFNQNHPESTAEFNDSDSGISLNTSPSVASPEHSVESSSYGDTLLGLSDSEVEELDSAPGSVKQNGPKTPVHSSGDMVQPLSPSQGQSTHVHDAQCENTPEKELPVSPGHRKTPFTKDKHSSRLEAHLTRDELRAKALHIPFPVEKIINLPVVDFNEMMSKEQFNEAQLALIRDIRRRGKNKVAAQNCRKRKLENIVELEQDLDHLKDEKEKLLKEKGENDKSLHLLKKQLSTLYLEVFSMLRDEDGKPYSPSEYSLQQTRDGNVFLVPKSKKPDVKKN
Chain of Nuclear factor NF-kappa-B p105 subunit (Homo sapiens) (P19838 whole entry, looked up): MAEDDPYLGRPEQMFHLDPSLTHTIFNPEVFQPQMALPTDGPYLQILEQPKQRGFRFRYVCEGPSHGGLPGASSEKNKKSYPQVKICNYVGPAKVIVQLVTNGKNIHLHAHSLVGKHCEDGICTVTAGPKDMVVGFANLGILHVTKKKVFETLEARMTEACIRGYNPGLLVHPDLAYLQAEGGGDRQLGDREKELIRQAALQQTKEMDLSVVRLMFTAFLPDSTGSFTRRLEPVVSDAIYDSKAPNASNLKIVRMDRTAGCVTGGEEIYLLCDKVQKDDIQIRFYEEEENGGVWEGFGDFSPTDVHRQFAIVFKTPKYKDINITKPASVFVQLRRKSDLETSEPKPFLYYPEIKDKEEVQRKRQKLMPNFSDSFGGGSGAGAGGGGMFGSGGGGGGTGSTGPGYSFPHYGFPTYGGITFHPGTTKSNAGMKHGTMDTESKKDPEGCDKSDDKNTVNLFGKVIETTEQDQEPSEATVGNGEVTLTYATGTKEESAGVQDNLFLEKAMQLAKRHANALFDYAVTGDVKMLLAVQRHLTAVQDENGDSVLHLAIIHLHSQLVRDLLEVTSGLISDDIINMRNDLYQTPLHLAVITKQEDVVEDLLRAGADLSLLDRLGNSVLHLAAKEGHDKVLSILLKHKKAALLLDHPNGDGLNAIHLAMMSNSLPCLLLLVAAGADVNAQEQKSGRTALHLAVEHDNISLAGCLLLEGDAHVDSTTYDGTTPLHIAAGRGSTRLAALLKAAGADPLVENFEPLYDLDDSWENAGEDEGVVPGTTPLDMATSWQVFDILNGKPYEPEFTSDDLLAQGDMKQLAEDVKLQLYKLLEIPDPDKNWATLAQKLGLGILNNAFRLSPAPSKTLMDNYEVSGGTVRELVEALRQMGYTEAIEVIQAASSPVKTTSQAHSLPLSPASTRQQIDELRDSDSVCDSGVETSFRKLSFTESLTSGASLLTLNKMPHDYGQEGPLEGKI

As to `Cc1cccc([N+](=O)[O-])c1`, the result in [1], in experiment [2], in experiment [3], in experiment [4], in experiment [5] and in [6] was inactive. The outcome in experiment [7] is “inactive”; in experiment [8] it was “inactive”; in experiment [9], “inactive”; in experiment [10], “inactive”; with MYC, MYC (gene 4609), “inactive”; in experiment [11], “inactive”. The call in [12], in experiment [13], in experiment [14], in experiment [15], in experiment [16] and in [17] was inactive. Moreover, the call in experiment [18] and in experiment [19] was inactive.
In the case of `O=NN(c1ccccc1)c1ccccc1`, the compound was called inactive in experiment [1], in experiment [2], in [3], in experiment [4], in experiment [5] and in experiment [6]. Moreover, the outcome was “inactive” in [7]; “inactive” in experiment [8]; “inactive” in experiment [9]; “inactive” in experiment [10]; “inactive” with MYC, MYC (gene 4609); “inactive” in experiment [12]. For the same compound, the outcome in experiment [14], in [15], in experiment [16], in experiment [17] and in experiment [18] was inactive. Further, the half-maximal activity concentration (AC50) in experiment [11] is 80.6 µM (active).
`C[C@]12CCC(=O)C=C1CC[C@@H]1[C@@H]2CC[C@@]2(C)[C@H]1CC[C@]2(C)O`: the compound was called inactive in experiment [1], in experiment [2], in experiment [3], in experiment [4], in experiment [5] and in experiment [6]. For the same compound, the outcome in experiment [8] is “inactive”; in experiment [10], “inactive”; in the experiment with MYC, MYC (gene 4609) it was “inactive”; in experiment [14], “inactive”; in experiment [15], “inactive”; in experiment [18], “inactive”. Moreover, in experiment [19], the outcome was inactive. Also, the AC50 was 81.7 µM (active) in experiment [7]; 45.8 µM (active) in experiment [9]; 0.948 µM (active) in [11]; 2.07 µM (active) in experiment [12]; 45.8 µM (active) in experiment [16]; 45.8 µM (active) in [17].
As to `Cc1cc(-c2ccc(N)c(C)c2)ccc1N`, the compound was classed as inactive in experiment [1], in experiment [2], in [3], in experiment [4], in experiment [6] and in [7]. Besides, the outcome in [9] was “inactive”; in experiment [10], “inactive”; in the experiment with MYC, MYC (gene 4609), “inactive”; in [11], “inactive”; in experiment [14] it was “inactive”; in experiment [15] it was “inactive”. Also, the compound was called inactive in experiment [18]. In addition, the AC50 is 30.8 µM (active) in experiment [5]; 50 µM (active) in [8]; 33.7 µM (active) in experiment [12]; 50 µM (active) in experiment [16]; 9.92 µM (active) in [17].
